Pf growth 48h: Primary qHTS for delayed death inhibitors of the malarial parasite plastid, 48 hour incubation. Potency, µM (doses to about 28.7 µM), without a hit: top-dose activity change, negative = inhibition, most hits filed as inhibitors. AID 504832, 2011. P. falciparum luciferase growth in erythrocytes, 48 h. 310,000 compounds, 5.9% hits; note: % is set by controls: 0 for no effect and ±100 for the full control effect
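Erythrocytes infected with P. falciparum carrying an integrated firefly luciferase reporter (2% hematocrit, 0.1% parasitemia final) were exposed to compounds in RPMI 1640 with 0.5% Albumax at 37 C, 5% CO2. Growth inhibition was scored as reduced luminescence.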
SARS PLpro yeast: qHTS of Yeast-based Assay for SARS-CoV PLP. S. cerevisiae expressing SARS-CoV PLpro, growth rescue. Potency, µM (highest dose often 32.9 µM), inactives show at the highest dose activity, positive = growth rescue, most hits filed as activators. 330,000 compounds, 0.19% hits; calls by dose curve; note: 0% is about no effect; nearly all actives have a fitted effect of over 55% in size
AMA1-RON2 inh: qHTS for Inhibitors of AMA1-RON; Towards Development of Antimalarial Drug Lead: Primary Screen; Plasmodium falciparum AMA1 (3D7) - RON2 peptide interaction; AlphaScreen AMA1-biotinylated RON2 peptide binding; Potency, µM (series often up to 58.2 µM), for the others: at the top dose activity change, negative = inhibition, hits mostly inhibitors; 360,000 compounds, 0.2% hits;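 note: 0% = vehicle wells and -100% = peptide control; nearly all actives have a fitted effect of over 45% in size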
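AMA1 (3D7) with his tag at 25 nM final met compounds first, then biotinylated RON2 peptide at 25 nM; detection used donor plus acceptor beads, 10 µg/mL apiece, read by AlphaScreen after 30 min at room temperature.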
Pf growth 96h: Primary qHTS for delayed death inhibitors of the malarial parasite plastid, 96 hour incubation. P. falciparum luciferase reporter growth, 96 h. Potency, µM (titrated, usually from 28.7 µM), without a hit: at the highest dose activity change, negative = inhibition, usual class: inhibitors. 320,000 compounds, 6.9% hits; note: % is set by controls: 0 for no effect and ±100 for the full control effect
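Two parasite generations (96 h, 37 C, 5% CO2) of compound exposure in infected erythrocytes (0.05% parasitemia, 2% hematocrit). Luciferase-reporter P. falciparum; decreased luminescence indicates inhibited growth, aimed at apicoplast-acting delayed death.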
Numbers without * were called inactive; ? = inconclusive; / = not tested or not shown; [ ] = another dose, or the depositor's remark. Compounds with a hit are over-represented: about 9.4% of the library has one in this group of screens. Unless noted, calls come from the whole dose curve; as a rule, active = well fitted curve in the direction sought with a large enough effect; inconclusive = small, poorly fitted or top-dose-only effect, or another doubt; inactive = no such curve, though single readings can be large; an effect the other way counts as inactive or inconclusive. Potency is the fitted concentration of half-maximal effect.

SMILES	Pf growth 48h	SARS PLpro yeast	AMA1-RON2 inh	Pf growth 96h
CCCN(CCC)C(=O)c1cc(-c2ccc3c(c2)OCO3)nc2ccccc12	/	-12%	24%	1.7µM*
CCc1ccc(OCC(=O)NC(NC(=S)Nc2ccc(Cl)cc2)C(Cl)(Cl)Cl)cc1 (stereo not given)	?	-5%	7%	13µM*
COc1ccc(C)cc1NC(=O)C1CCCN(S(=O)(=O)c2cnc[nH]2)C1 (stereo not given)	/	3%	-10%	12µM*
O=C(OCC(=O)N(CCc1ccccc1)Cc1ccccc1)c1cc(S(=O)(=O)N2CCOCC2)ccc1F	-19%	-7%	7%	3%
CCOP(=S)(OCC)Oc1ccc2c(C)c(Cl)c(=O)oc2c1	?	/	8%	?
O=C(CSc1nnnn1-c1ccccc1)Nc1ccc(Cl)cn1	24%	-1%	-5%	5%
CN1CCN(c2ccncc2S(=O)(=O)N2CCCCC2)CC1	-37%	4%	4%	?
NS(=O)(=O)c1ccc(NC(=O)c2ccc3c(c2)CCN3S(=O)(=O)c2ccccc2)cc1	-22%	-10%	-8%	4%
CCOC(=O)CN(C(=O)COc1nc(-c2ccccc2)cc(C)c1C#N)c1ccccc1	?	0%	-8%	?
CCCc1nc(-c2cc3ccccc3[nH]c2=O)no1	-11%	1%	?	?
Cc1ccc(/C=C/C(=O)O)cc1S(=O)(=O)NCCCO	-2%	3%	8%	36%
C=CCNc1nc(Cl)nc(Nc2ccc([N+](=O)[O-])cc2)n1	16%	1%	-1%	2.3µM*
Cc1noc2ncc(C(=O)c3cc(F)ccc3O)cc12	/	11%	-6%	8.3µM*
CC(C)N(C(=O)Cn1cc(S(=O)(=O)CC(=O)Nc2ccccc2)c2ccccc21)C(C)C	?	3%	-16%	8.3µM*
CC(=O)c1cccc(S(=O)(=O)N2CCCC(c3nc4c(nnn4Cc4cccc(Cl)c4)c(=O)[nH]3)C2)c1 (stereo not given)	7.4µM*	5%	-18%	8.3µM*
COc1ccc(/C=C/C(=O)Nn2cnnc2)cc1	3%	9%	-6%	?
CCC(NC(=O)c1[nH]c(C)c(C(C)=O)c1C)c1ccc(Br)cc1 (stereo not given)	9.3µM*	-34%	-5%	?
Cc1ccc(S(=O)(=O)CC(c2ccccc2)N2CCOCC2)cc1 (stereo not given)	2%	/	-8%	9.3µM*
CCN1C(=O)C(CC(=O)Nc2ccc(F)cc2)N(Cc2cccs2)C1=S (stereo not given)	10µM*	0%	11%	0%
CCOC(=O)c1nsnc1NCCCl	10%	-2%	-16%	11%
O=C1OC(CN2CCOCC2)CN1N=Cc1ccc([N+](=O)[O-])o1 (stereo not given)	13µM*	/	8%	?
Cn1c(N2CCN(C(=O)Nc3ccc(F)cc3)CC2)nc2ccccc21	?	1%	9%	-20%
COCCn1c(C(=O)N(C)C)cc2c1C[C@H]1CN(C(=O)c3ccccc3)[C@@](Cc3ccc(F)cc3)(C(=O)OC)[C@@H]21	/	/	-2%	/
C=CCOc1ccc(CNc2ccc(NC(=O)CCC)cc2)cc1OCC	15µM*	9%	-12%	12µM*
Cc1cc2[nH]c(=O)c(=O)[nH]c2cc1S(=O)(=O)NC1CCCCC1C (stereo not given)	-1%	6%	6%	4.7µM*
SMILES	Pf growth 48h	SARS PLpro yeast	AMA1-RON2 inh	Pf growth 96h
OCCN(CCO)c1nc(N2CCCCC2)c2nc(N(CCO)CCO)nc(N3CCCCC3)c2n1	2.1µM*	-8%	0%	3.3µM*
COc1ccc(-n2c(SCC(=O)Nc3ccc([N+](=O)[O-])cc3OC)nc3ccccc32)cc1	?	7%	-8%	-1%
O=[N+]([O-])c1ccc(Cc2ccc([N+](=O)[O-])cc2)cc1	/	/	-3%	/
CCCNC(=O)c1cc(C2CCCCN2C(=O)c2ccc(C#N)cc2)on1 (stereo not given)	/	/	2%	/
COc1ccc(-c2ccc(SCc3ccccn3)nn2)cc1OC	3%	-5%	20%	2.6µM*
CCN1C(=O)[C@H]2[C@@H](c3ccc(-c4ccc(F)cc4)c(OC)c3)N[C@@](CC(C)C)(C(=O)OC)[C@H]2C1=O	2.3µM*	-2%	/	2.6µM*
O=C(CCNC(=O)c1ccc(Cl)cc1)NCC(c1ccco1)N1CCCCC1 (stereo not given)	?	-6%	10%	4.7µM*
CC(CNC(=O)CCn1ccc2cc(S(=O)(=O)N3CCCC3)ccc21)c1ccccc1 (stereo not given)	?	-4%	24%	12µM*
O=C(Nc1nc2c(s1)CCCC2)c1ccc(S(=O)(=O)N2CCCc3ccccc32)cc1	?	-11%	-13%	10µM*
COC(=O)c1cccc(C23CC4(C2)[C@H](CN(Cc2cccnc2)[C@@H]4c2ccccc2)C3c2ccc(C(F)(F)F)cc2)c1 (stereo not given in full)	2.3µM*	1%	8%	?
O=C1c2cccc3cccc(c23)C(=O)N1CCN1CCN(CC(O)COc2ccccc2)CC1 (stereo not given)	-1%	-16%	-25%	129%
Cc1[nH]c2ccc(F)cc2c1CCN(Cc1cccnc1)C(=S)Nc1cccc(F)c1	13µM*	0%	6%	?
Cc1cnn(CCC(=O)NNC(=S)Nc2ccccc2)c1	7%	-4%	38%	65%
CCCCN(C)CCCNC(=O)c1cn(C)c2ccc(S(=O)(=O)N(C)C3CCCCC3)cc2c1=O	?	2%	19%	5%
COc1ccccc1C(=O)OCC(=O)Nc1cc(S(=O)(=O)N2CCOCC2)ccc1N1CCCC1	0%	-3%	0%	2%
O=C(OCc1cn(Cc2ccccc2)nn1)c1ccccc1	70%	1%	17%	112%
Cn1nc(C(=O)Nc2cccc(S(=O)(=O)N3CCCCC3)c2)c2ccccc2c1=O	?	-3%	-14%	9.3µM*
C=C(C)COc1ccc(-c2nc(N)ncc2Oc2ccccc2OC)c(O)c1	?	-4%	-9%	?
CCNC(=O)COC(=O)c1[nH]c(C)c(C(=O)OC)c1C	185%	-5%	4%	305%
Cc1ccc2c(CC(=O)N3CCc4ccccc43)coc2c1	81%	-1%	5%	-11%
Cc1nn2c(COc3ccc(NC(=O)c4ccccc4Cl)cc3)nnc2c2ccccc12	12µM*	12%	-6%[11.6 µM]	4.1µM*
Cc1ccc(NC2c3ncccc3C(=O)N2C2CCCCC2)cc1 (stereo not given)	-28%	-12%	4%	?
CCOc1ccc(NC(=O)CN(C)C(=O)c2c(-c3ccccc3)noc2C)cc1OCC	?	5%	-3%	?
Cc1cc2c3c(c1C)C1(C(=O)N3C(C)(C)CC2C)C(C#N)=C(N)OC2=C1C(=O)CC(C)(C)C2 (stereo not given)	13µM*	14%	6%	9.3µM*
c1ccc(N2CCN(c3nc(NCc4ccco4)c4ccccc4n3)CC2)cc1	2.3µM*	-4%	-29%	2.3µM*
CC1CCCCC1NC(=O)CCCCCn1c(=S)[nH]c2ccsc2c1=O (stereo not given)	19%	2%	116%	2%
C#CCOCCOCCOCCNc1nc(N2CCN(C(=O)CCCCCCCCCCNC(=O)[C@@H](CCC(=O)O)n3cc(CCCCCN)nn3)CC2)nc(N2CCN(C(=O)CCCCCCCCCCNC(=O)[C@H](CO)n3cc(CCCCCN)nn3)CC2)n1	2.1µM*	1%	-23%	5.9µM*
N#CC1=C(N)C(C#N)(C#N)C(c2cccnc2)C2CN(C(=O)OCc3ccccc3)CC=C12 (stereo not given)	?	-3%	-13%	9.3µM*
CN(C)C(=O)N1CCN(S(=O)(=O)c2ccc3ccccc3c2)CC1	8%	1%	-6%	10µM*
Cc1cccc(NC(=O)Cn2nnc(C(=O)NCc3ccco3)c2N)c1	11%	-2%	0%	?

From PubChem
